This is an account of results in PubChem BioAssay (EPA / NIEHS).

Inconclusive results are not listed. Calls of active or inactive are those of the source. How the source made its calls: active means hit-call score of the fitted dose curve at least 0.9, where 1 is the maximum; inconclusive means response in the unintended direction; inactive means score below 0.9.

Assay [1] is described as follows: Tanguay_ZF_120hpf_AXIS_legacy: (Legacy) Oregon State University Tanguay Lab 120 Hour Post-fertilization zebrafish Assay for Body Axis Malformation (AID 2283635). In short, it runs like this: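 Each dechorionated embryo was exposed alone from 6 hpf, with DMSO at 0.64% (vol/vol) and trimethyltin chloride 5 uM as positive control. Axis malformation was recorded at 120 hpf unless the embryo had died.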

The nature of assay [2]: Tanguay_ZF_120hpf_EYE_legacy: (Legacy) Oregon State University Tanguay Lab 120 Hour Post-fertilization zebrafish Assay for Eye Malformation (AID 2283636).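 Further: binary presence or absence of eye malformation scored by brightfield in 120 hpf larvae.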 In short, it runs like this:
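Static waterborne exposure of dechorionated zebrafish embryos (strain Tropical 5D), 6 to 120 hpf, sealed plates at 28C, 0.64% DMSO vehicle. Eye malformation is scored as a binary endpoint, with gain of signal analysed relative to DMSO.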

Assay [3] is described as follows: Tanguay_ZF_120hpf_SNOU_legacy: (Legacy) Oregon State University Tanguay Lab 120 Hour Post-fertilization zebrafish Assay for Snout Malformation (AID 2283637). The procedure, abridged: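 Dechorionated zebrafish, individually housed from 6 hpf in covered, sealed wells at 28C with 0.64% DMSO vehicle, were examined at 120 hpf for snout malformation. Responses were binary and analysed positive-direction relative to DMSO.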

Assay [4] is described as follows: Tanguay_ZF_120hpf_OTIC_legacy: (Legacy) Oregon State University Tanguay Lab 120 Hour Post-fertilization zebrafish Assay for Otic Vesicle Malformation (AID 2283639). The procedure, abridged: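 Brightfield scoring at 120 hpf, binary present/absent; DMSO negative control, 5uM trimethyltin chloride positive control. Static exposure at 28C, final DMSO 0.64% (vol/vol). Dead embryos not scored for malformation.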

Assay [5] can be described thus: Tanguay_ZF_120hpf_PE_legacy: (Legacy) Oregon State University Tanguay Lab 120 Hour Post-fertilization zebrafish Assay for Pericardial Edema (AID 2283640). The procedure, abridged: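 Zebrafish larvae are exposed from early development to 120 hpf at 28C, with 0.64% DMSO final. Each surviving larva receives a yes/no pericardial edema call by brightfield imaging, analysed relative to the DMSO baseline.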

Assay [6] can be described thus: Tanguay_ZF_120hpf_SOMI_legacy: (Legacy) Oregon State University Tanguay Lab 120 Hour Post-fertilization zebrafish Assay for Somite Malformation (AID 2283647). In short, it runs like this:
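Somitogenesis defects are recorded as binary calls in whole larvae at 120 hpf after continuous static chemical exposure starting at 6 hpf in dechorionated 5D embryos. DMSO serves as negative control and baseline.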

The nature of assay [7]: Tanguay_ZF_120hpf_CFIN_legacy: (Legacy) Oregon State University Tanguay Lab 120 Hour Post-fertilization zebrafish Assay for Caudal Fin Malformation (AID 2283649). In short, it runs like this:
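Single dechorionated 5D wild-type embryos are dosed at 6 hpf (final DMSO 0.64%) and held statically at 28C. Caudal fin malformation is recorded as present or absent at 120 hpf under brightfield, excluding dead embryos.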

Assay [8] in a line: Tanguay_ZF_120hpf_PIG_legacy: (Legacy) Oregon State University Tanguay Lab 120 Hour Post-fertilization zebrafish Assay for Pigmentation Malformation (AID 2283650). In short, it runs like this: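 Endpoint is incidence of abnormal pigmentation at 120 hpf in dechorionated 5D zebrafish exposed singly from 6 hpf at 28C, DMSO vehicle at 0.64%. Embryos dying by 24 or 120 hpf are excluded from scoring.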

A short description of assay [9]: Tanguay_ZF_120hpf_CIRC_legacy: (Legacy) Oregon State University Tanguay Lab 120 Hour Post-fertilization zebrafish Assay for Circulatory Malformation (AID 2283651). The procedure, abridged: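 Static exposure, 6–120 hpf, 28C, sealed and dark; one dechorionated 5D embryo/well; DMSO 0.64% v/v final. Binary circulation endpoint by brightfield; dead embryos not scored.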

A short description of assay [10]: Tanguay_ZF_120hpf_SWIM_legacy: (Legacy) Oregon State University Tanguay Lab 120 Hour Post-fertilization zebrafish Assay for Swim Bladder Malformation (AID 2283654).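 Further: swim bladder malformation in each larva scored yes or no under brightfield.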 In short, it runs like this: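 Static waterborne exposure of single dechorionated Tropical 5D zebrafish embryos, 6–120 hpf, 28C, 0.64% DMSO final. Read-out: swim bladder malformation, present/absent, relative to DMSO negative control; trimethyltin chloride 5uM served as positive control.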

A short description of assay [11]: Tanguay_ZF_120hpf_NC_legacy: (Legacy) Oregon State University Tanguay Lab 120 Hour Post-fertilization zebrafish Assay for Notochord and Tail Malformation (AID 2283656). The procedure, abridged: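 Binary notochord-distortion calls, made by brightfield inspection, form the read-out; activity is fitted in the positive direction against DMSO. Exposure ran statically from 6 to 120 hpf at 28C with 0.64% DMSO.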

Assay [12] is described as follows: Tanguay_ZF_120hpf_PFIN_legacy: (Legacy) Oregon State University Tanguay Lab 120 Hour Post-fertilization zebrafish Assay for Pectoral Fin Malformation (AID 2283648).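 Further: each larva judged yes or no for fin defect by brightfield with dead larvae skipped.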 In short, it runs like this:
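Scoring of pectoral fin malformation was binary, made at 120 hpf on larvae exposed statically from 6 hpf after enzymatic chorion removal. Activity was fitted upward relative to DMSO controls at 0.64% (vol/vol).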

Assay [13] can be described thus: Tanguay_ZF_120hpf_BRAI_legacy: (Legacy) Oregon State University Tanguay Lab 120 Hour Post-fertilization zebrafish Assay for Brain Malformation (AID 2283641). The procedure, abridged:
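Static exposure of staged wild-type embryos until 120 hpf, kept at 28C with light excluded and final DMSO of 0.64% (vol/vol). Presence or absence of brain malformation was noted under brightfield; mortality precluded scoring.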

The test system of assay [14] is Thyroperoxidase (TPO), gene 54314. The assay is described as follows: CCTE_Simmons_AUR_rTPO: CCTE's Amplex UltraRed Assay for Thyroperoxidase (TPO) Inhibition, Simmons Lab (AID 2283662).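 Further: potency for loss of signal meaning inhibition of peroxidase activity.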 The procedure, abridged:
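Cell-free peroxidase activity assay using rat thyroid gland microsomes with excess H2O2 (300 uM) and 25 uM Amplex UltraRed. Compounds tested from 5 nM to 87.5 uM; fluorescence measured after 30 min at 37C, analysed relative to DMSO baseline.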

The nature of assay [15]: Tanguay_ZF_120hpf_JAW_legacy: (Legacy) Oregon State University Tanguay Lab 120 Hour Post-fertilization zebrafish Assay for Jaw Malformation (AID 2283638). In short, it runs like this: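 Wild-type 5D embryos, chorion removed at 4 hpf, dosed singly from 6 hpf; 28C static, sealed, foil-covered, to 120 hpf. Endpoint: jaw defect yes/no (brightfield); mortality excludes scoring.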

The nature of assay [16]: Tanguay_ZF_120hpf_TRUN_legacy: (Legacy) Oregon State University Tanguay Lab 120 Hour Post-fertilization zebrafish Assay for Truncated Body (AID 2283655). The procedure, abridged:
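Single dechorionated zebrafish embryos received test chemical from 6 hpf in 0.64% DMSO, kept at 28C. At 120 hpf, brightfield inspection noted any truncated body.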

`CCCCCCCC/C=C\CCCCCCCC(=O)OC[C@@H](O)[C@H]1OC[C@H](O)[C@H]1O`: the call in assay [1], in [2], in assay [3], in assay [4], in assay [5] and in [6] was inactive. Further, the result in assay [7], in assay [8], in [9], in assay [10] and in assay [11] was inactive.
As to `Cn1c(=O)c2[nH]cnc2n(C)c1=O`, the molecule was called inactive in [1], in assay [2], in assay [3], in assay [4], in [5] and in [12]. The molecule was classed as inactive in assay [8], in assay [9], in [10] and in assay [11].
As for `CC(C)c1nnc2ccc(-c3ocnc3-c3cc(F)ccc3F)cn12`, the molecule was classed as inactive in [2], in assay [3], in assay [4], in [5], in assay [13] and in assay [6]. The molecule was classed as inactive in assay [12], in assay [7], in assay [8], in [9], in assay [10] and in [11].
In general, AC50 refers to the midpoint of the concentration-response curve, whichever way the signal moves. For `NC(=O)N(O)[C@@H]1COc2cc(OCc3ccccc3)ccc21`, the outcome in assay [2], in [3], in assay [4], in assay [5], in assay [13] and in assay [6] was inactive. For the same molecule, the outcome in assay [12], in [7] and in assay [10] was inactive. Moreover, in [14], the AC50 was 1.29 µM (active).
Regarding `OCC(CO)(CO)CO`, the outcome in assay [1], in [2], in assay [4], in [5], in assay [13] and in assay [6] was inactive. Also, the outcome in [12], in [7], in [8], in [9], in assay [10] and in assay [11] was inactive.
For the molecule `OC[C@H]1O[C@@](CO)(O[C@H]2O[C@H](CO)[C@@H](O)[C@H](O)[C@H]2O)[C@@H](O)[C@@H]1O`, the result in [1], in assay [2], in assay [3], in assay [4], in assay [5] and in assay [13] was inactive. The molecule was called inactive in assay [6], in assay [12], in assay [8], in [10] and in [11].
In the case of `CCCCCCOC(=O)CC(CC(=O)OCCCCCC)(OC(=O)CCC)C(=O)OCCCCCC`, the outcome in assay [1], in [2], in [15], in [4], in [5] and in assay [13] was inactive. Moreover, the outcome in assay [6], in assay [12], in assay [7], in assay [8] and in assay [9] was inactive.
In the case of `O=C1CN(N=Cc2ccc([N+](=O)[O-])o2)C(=O)N1`, the result in [2], in [3], in assay [4], in assay [13], in [6] and in assay [12] was inactive. The call in assay [9], in assay [10] and in assay [11] was inactive.
On to `O=C(O)[C@H](O)[C@@H](O)C(=O)O`, for which the outcome in assay [1], in assay [3], in assay [4], in assay [5], in assay [13] and in assay [6] was inactive. Also, the outcome in assay [12], in assay [7], in assay [8], in [9], in assay [10] and in [11] was inactive.
Regarding `CCCOc1ccc(S(=O)(=O)N2CCN(CC)CC2)cc1-c1nc2c(CC)n(Cc3ccccn3)nc2c(=O)[nH]1`, the result in assay [1], in assay [2], in [3], in assay [4], in [5] and in assay [13] was inactive. The result in assay [12], in [7], in assay [8], in assay [9], in [10] and in assay [11] was inactive.
Consider `NC(=O)NN=Cc1ccc([N+](=O)[O-])o1`, for which the molecule was called inactive in [1], in [3], in assay [5], in [13], in assay [6] and in [12]. Further, the molecule was classed as inactive in assay [7], in assay [8], in [9], in [10], in [16] and in assay [11].
As for `c1ccc2c(c1)-c1cccc3c1c-2cc1ccccc13`, the molecule was classed as inactive in assay [2], in [3], in [4], in [13], in [6] and in [12]. Further, the result in [7], in assay [8], in assay [9], in assay [10] and in assay [16] was inactive.
As for `CC1(C)C(=O)N(Cl)C(=O)N1Cl`, the result in [1], in [3], in [4], in assay [5], in assay [13] and in assay [12] was inactive. Further, the molecule was classed as inactive in assay [7], in assay [8], in assay [9], in [10] and in [11].
For the molecule `CC(C)CCCCCCOC(=O)C1CCCCC1C(=O)OCCCCCCC(C)C` (stereo not drawn), the call in assay [2], in [3], in assay [5], in assay [13], in assay [6] and in [12] was inactive. In addition, the molecule was classed as inactive in [7], in assay [8], in [9], in [10] and in [11].
For `NC(N)=O`, the molecule was classed as inactive in assay [1], in assay [3], in assay [4], in assay [6], in assay [12] and in assay [7]. For the same molecule, the molecule was called inactive in assay [8], in [10], in [16] and in assay [11].
As to `Cc1ccc(S(=O)(=O)NC(=O)NN2CCCCCC2)cc1`, the molecule was called inactive in [1], in assay [2], in [15], in assay [4], in [5] and in assay [13]. Also, the result in assay [6], in assay [12], in assay [7], in assay [8], in assay [9] and in [10] was inactive. For the same molecule, the outcome in [11] was inactive. Moreover, the AC50 in [14] is 8.68 µM (active).
For the molecule `Cc1cccc(O)c1C`, the half-maximal activity concentration (AC50) in assay [14] was 17.3 µM (active).
Consider `O=C(O)c1ccc2c(c1)nc(C(=O)NC1CCN(C3CC3)CC1)n2Cc1cc(-c2ccc(Cl)s2)on1`, for which the result in [1], in assay [3], in assay [5], in assay [13], in [6] and in assay [12] was inactive. In addition, the molecule was classed as inactive in assay [7], in [8], in assay [9], in assay [10] and in assay [11].
For the molecule `Cn1cc[nH]c1=S`, the result in [2], in [3], in assay [4], in assay [5], in assay [13] and in assay [6] was inactive. The molecule was called inactive in assay [7], in assay [8], in assay [9], in [10] and in [11]. Moreover, the AC50 in [14] was 0.0542 µM (active).
On to `CCCCCCCC1CCC(=O)O1` (stereo not drawn), for which the call in assay [1], in assay [2], in assay [5], in [6], in [7] and in assay [8] was inactive. The molecule was called inactive in assay [9] and in assay [11]. Besides, the figures for the AC50 in assay [3] and in [12] were 31.9 µM (active) and 51.5 µM (active), respectively.
